Columns and labels:
Experiment in all cases: DAPPL (digital affinity profiling via proximity ligation, sequencing); 10 mM Tris-HCl pH 7.5, 50 mM NaCl, 1 mM DTT, 4% glycerol, room temperature, 30 min; GST-TFs on glutathione beads, 16-mer random dsDNA library, 0.1% formaldehyde crosslink after washing; high values mean tight binding
FEV = biological target: T1, FEV (Homo sapiens, UniProt Q99581 1-238); settings: protein: recombinant; tags: N-terminal GST; dsDNA, one strand shown
T1 sequence: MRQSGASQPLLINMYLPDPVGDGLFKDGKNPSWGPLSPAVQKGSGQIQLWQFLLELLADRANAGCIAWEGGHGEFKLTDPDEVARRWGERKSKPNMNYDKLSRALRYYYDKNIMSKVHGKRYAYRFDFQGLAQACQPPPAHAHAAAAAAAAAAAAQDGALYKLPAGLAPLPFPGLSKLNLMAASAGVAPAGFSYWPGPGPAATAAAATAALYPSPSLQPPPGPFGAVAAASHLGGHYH
Summary of the method: (§1)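 Binding signal is defined as a hexamer's read frequency for one factor over its frequency for the tag-only sample. To obtain reads, GST-fused human transcription factors were expressed in yeast, captured on glutathione beads, barcoded with DNA and pooled with that sample. Pools met 200 nmole of a 16-mer random double-stranded DNA library in Tris/NaCl/DTT/glycerol buffer for 30 min at room temperature before washing, 0.1% formaldehyde crosslinking, proximity ligation (BsaI/T4 ligase, 1 h, 37 °C), PCR and Illumina NextSeq500 sequencing.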

ETV5 = ETV5 (Homo sapiens, UniProt P41161 1-510); settings: protein: recombinant; tags: N-terminal GST; dsDNA, one strand shown
Summary of the method: as §1

HSF1 = HSF1 (Homo sapiens, UniProt Q00613 1-529); settings: protein: recombinant; tags: N-terminal GST; chain copies: 3; dsDNA, one strand shown
Summary of the method: as §1

SPIC = biological target: T2, SPIC (Homo sapiens, UniProt Q8N5J4 1-248); settings: protein: recombinant; tags: N-terminal GST; dsDNA, one strand shown
T2 sequence: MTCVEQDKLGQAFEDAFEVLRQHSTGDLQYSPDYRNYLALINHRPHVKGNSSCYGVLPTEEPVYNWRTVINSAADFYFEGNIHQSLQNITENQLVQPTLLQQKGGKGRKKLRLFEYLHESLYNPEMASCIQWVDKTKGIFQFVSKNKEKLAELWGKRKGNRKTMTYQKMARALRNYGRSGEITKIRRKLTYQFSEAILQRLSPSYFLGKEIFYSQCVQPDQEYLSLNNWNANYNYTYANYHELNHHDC
Summary of the method: as §1

ELF4 = ELF4 (Homo sapiens, UniProt Q99607 1-663); settings: protein: recombinant; tags: N-terminal GST; dsDNA, one strand shown
Summary of the method: as §1

ELK4 = biological target: T3, ELK4 (Homo sapiens, UniProt P28324-2 1-405); settings: protein: recombinant; tags: N-terminal GST; dsDNA, one strand shown
T3 sequence: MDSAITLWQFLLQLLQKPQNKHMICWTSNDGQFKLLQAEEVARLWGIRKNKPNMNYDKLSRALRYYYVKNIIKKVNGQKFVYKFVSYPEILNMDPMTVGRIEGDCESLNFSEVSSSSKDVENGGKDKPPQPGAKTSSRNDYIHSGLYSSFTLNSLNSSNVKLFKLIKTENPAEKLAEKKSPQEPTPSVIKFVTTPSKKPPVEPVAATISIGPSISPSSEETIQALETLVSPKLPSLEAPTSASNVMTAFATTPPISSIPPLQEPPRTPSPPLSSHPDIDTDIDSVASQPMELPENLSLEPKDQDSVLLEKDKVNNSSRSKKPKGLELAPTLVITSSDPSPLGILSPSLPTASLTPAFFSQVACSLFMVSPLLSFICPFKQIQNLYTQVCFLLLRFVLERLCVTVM
Summary of the method: as §1

ETV2 = biological target: T4, ETV2 (Homo sapiens, UniProt O00321 1-342); settings: protein: recombinant; tags: N-terminal GST; dsDNA, one strand shown
T4 sequence: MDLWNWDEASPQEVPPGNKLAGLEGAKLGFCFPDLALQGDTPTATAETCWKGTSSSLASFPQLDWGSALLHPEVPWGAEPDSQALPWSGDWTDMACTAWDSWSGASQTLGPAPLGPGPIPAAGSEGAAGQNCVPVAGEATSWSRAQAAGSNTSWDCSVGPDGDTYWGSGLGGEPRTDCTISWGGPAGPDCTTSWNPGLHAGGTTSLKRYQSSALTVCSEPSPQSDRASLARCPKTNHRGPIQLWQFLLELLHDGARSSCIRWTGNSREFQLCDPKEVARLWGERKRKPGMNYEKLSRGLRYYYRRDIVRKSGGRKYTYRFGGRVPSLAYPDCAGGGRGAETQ
Summary of the method: as §1

ELF3 = biological target: T5, ELF3 (Homo sapiens, UniProt P78545 1-371); settings: protein: recombinant; tags: N-terminal GST; dsDNA, one strand shown
T5 sequence: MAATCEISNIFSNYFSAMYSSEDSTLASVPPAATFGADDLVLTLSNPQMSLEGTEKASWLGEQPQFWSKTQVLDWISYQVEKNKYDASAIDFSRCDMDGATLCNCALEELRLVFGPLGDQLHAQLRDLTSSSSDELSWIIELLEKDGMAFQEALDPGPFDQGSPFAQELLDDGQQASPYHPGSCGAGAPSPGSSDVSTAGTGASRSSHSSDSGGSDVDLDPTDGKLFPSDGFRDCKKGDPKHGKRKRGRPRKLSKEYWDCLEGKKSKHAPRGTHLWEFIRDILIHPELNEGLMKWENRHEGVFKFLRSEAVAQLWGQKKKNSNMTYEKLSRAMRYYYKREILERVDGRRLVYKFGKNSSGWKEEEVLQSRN
Summary of the method: as §1

CRX = CRX (Homo sapiens, UniProt O43186 1-299); settings: protein: recombinant; tags: N-terminal GST; dsDNA, one strand shown
Summary of the method: as §1

ETV1 = ETV1 (Homo sapiens, UniProt P50549 1-477); settings: protein: recombinant; tags: N-terminal GST; dsDNA, one strand shown
Summary of the method: as §1

ERF = biological target: T6, ERF (Homo sapiens, UniProt P50548 1-548); settings: protein: recombinant; tags: N-terminal GST; dsDNA, one strand shown
T6 sequence: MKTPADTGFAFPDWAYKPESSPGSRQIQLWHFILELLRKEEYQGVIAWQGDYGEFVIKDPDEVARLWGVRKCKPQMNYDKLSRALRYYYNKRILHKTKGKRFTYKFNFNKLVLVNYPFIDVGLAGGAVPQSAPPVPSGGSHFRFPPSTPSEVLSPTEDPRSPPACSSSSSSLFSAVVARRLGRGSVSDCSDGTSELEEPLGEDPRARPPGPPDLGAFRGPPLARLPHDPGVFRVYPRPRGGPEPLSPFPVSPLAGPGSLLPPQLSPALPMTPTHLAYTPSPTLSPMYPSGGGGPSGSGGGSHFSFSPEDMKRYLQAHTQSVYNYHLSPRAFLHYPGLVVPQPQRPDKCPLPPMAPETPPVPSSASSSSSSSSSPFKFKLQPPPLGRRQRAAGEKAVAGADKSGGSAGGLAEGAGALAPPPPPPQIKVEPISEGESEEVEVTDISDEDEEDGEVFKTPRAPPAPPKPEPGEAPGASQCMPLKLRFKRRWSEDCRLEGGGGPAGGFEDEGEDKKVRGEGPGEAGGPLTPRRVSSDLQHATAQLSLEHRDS
Summary of the method: as §1

ETV3L = biological target: T7, ETV3L (Homo sapiens, UniProt Q6ZN32 1-361); settings: protein: recombinant; tags: N-terminal GST; dsDNA, one strand shown
T7 sequence: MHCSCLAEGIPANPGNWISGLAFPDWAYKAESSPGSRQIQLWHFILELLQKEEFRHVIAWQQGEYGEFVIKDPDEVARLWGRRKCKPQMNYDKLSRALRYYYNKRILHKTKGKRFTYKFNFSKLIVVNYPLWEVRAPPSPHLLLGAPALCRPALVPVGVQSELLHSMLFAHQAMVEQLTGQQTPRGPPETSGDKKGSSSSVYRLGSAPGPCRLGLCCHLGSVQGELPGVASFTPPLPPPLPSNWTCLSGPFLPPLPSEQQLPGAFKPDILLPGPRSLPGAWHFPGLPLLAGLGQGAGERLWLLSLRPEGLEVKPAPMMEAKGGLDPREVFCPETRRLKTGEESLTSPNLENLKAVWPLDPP
Summary of the method: as §1

ETS2 = biological target: T8, ETS2 (Homo sapiens, UniProt P15036 1-469); settings: protein: recombinant; tags: N-terminal GST; dsDNA, one strand shown
T8 sequence: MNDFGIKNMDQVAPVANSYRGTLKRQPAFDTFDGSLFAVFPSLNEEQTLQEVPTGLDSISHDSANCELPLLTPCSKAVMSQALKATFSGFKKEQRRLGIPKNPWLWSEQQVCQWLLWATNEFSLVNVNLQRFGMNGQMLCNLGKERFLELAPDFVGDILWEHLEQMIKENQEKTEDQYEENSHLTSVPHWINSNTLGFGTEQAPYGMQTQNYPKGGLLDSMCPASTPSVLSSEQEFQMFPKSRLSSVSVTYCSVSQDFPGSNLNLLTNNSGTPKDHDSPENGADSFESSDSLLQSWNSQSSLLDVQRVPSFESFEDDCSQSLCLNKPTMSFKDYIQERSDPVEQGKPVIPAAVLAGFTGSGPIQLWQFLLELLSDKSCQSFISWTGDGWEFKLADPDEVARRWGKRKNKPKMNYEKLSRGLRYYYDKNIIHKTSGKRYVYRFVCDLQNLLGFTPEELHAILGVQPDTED
Summary of the method: as §1

SPDEF = biological target: T9, SPDEF (Homo sapiens, UniProt O95238 1-335); settings: protein: recombinant; tags: N-terminal GST; dsDNA, one strand shown
T9 sequence: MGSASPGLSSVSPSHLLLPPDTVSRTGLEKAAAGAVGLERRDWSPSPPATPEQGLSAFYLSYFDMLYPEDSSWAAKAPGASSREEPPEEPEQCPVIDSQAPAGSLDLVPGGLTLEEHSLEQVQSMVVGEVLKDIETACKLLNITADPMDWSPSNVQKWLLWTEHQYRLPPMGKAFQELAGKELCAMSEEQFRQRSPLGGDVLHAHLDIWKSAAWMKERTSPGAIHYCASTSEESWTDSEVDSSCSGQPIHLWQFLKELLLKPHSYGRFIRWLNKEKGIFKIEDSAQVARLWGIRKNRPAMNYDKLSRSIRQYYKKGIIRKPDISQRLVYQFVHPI
Summary of the method: as §1

ETV7 = biological target: T10, ETV7 (Homo sapiens, UniProt Q9Y603 1-341); settings: protein: recombinant; tags: N-terminal GST; dsDNA, one strand shown
T10 sequence: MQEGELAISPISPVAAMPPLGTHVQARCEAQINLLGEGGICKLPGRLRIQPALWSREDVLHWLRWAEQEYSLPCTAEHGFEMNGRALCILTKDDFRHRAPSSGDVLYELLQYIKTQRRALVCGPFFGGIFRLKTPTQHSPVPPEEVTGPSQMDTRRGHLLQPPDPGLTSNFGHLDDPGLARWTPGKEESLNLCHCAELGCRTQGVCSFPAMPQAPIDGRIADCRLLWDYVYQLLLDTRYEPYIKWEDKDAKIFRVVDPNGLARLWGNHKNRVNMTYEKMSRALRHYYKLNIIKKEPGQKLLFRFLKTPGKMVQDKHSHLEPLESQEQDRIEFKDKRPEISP
Summary of the method: as §1

ELF5 = biological target: T11, ELF5 (Homo sapiens, UniProt Q9UKW6-2 1-255); settings: protein: recombinant; tags: N-terminal GST; dsDNA, one strand shown
T11 sequence: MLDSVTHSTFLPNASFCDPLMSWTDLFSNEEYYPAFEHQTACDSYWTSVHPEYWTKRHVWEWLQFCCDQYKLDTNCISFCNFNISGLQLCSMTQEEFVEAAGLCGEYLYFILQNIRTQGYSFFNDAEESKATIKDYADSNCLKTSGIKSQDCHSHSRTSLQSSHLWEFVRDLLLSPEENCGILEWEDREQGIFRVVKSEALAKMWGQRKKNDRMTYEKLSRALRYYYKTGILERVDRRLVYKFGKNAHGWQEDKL
Summary of the method: as §1

ETV3 = biological target: T12, ETV3 (Homo sapiens, UniProt P41162-2 1-143); settings: protein: recombinant; tags: N-terminal GST; dsDNA, one strand shown
T12 sequence: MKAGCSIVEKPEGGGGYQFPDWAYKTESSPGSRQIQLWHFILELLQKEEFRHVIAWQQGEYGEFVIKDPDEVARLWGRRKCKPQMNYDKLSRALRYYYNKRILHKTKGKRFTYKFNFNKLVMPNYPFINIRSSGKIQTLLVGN
Summary of the method: as §1

ETV6 = ETV6 (Homo sapiens, UniProt P41212 1-452); settings: protein: recombinant; tags: N-terminal GST; dsDNA, one strand shown
Summary of the method: as §1

Sequence of ELF4 (Q99607 whole entry): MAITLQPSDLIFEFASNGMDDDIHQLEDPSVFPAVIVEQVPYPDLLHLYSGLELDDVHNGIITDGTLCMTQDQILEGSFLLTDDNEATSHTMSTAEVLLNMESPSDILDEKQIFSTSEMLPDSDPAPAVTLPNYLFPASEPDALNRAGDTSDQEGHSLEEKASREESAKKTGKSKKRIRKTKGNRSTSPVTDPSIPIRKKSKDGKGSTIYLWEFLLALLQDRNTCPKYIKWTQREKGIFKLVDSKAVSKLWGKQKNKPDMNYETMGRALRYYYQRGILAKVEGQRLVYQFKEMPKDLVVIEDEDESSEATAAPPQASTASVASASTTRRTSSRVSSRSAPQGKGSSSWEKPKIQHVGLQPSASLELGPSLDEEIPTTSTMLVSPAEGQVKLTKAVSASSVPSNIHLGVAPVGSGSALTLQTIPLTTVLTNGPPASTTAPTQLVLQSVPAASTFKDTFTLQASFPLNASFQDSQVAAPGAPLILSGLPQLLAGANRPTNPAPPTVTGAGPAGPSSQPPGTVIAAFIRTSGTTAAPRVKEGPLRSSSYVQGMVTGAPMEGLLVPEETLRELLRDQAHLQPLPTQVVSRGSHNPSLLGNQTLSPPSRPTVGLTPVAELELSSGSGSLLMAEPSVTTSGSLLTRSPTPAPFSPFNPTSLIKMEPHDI
Sequence of ETV1 (P50549 whole entry): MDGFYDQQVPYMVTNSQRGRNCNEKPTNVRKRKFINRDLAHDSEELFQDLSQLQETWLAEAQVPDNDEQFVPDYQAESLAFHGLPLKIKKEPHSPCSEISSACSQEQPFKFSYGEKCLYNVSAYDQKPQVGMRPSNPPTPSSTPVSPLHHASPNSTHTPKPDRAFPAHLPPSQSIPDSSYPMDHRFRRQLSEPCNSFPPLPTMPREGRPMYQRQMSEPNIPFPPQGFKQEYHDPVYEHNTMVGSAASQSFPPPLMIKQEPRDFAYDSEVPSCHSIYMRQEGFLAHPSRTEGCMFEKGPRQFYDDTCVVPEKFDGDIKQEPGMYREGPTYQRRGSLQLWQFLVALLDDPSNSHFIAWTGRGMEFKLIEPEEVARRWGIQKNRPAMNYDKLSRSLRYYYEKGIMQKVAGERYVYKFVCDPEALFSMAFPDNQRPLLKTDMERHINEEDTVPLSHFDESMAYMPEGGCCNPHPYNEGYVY
Sequence of ETV5 (P41161 whole entry): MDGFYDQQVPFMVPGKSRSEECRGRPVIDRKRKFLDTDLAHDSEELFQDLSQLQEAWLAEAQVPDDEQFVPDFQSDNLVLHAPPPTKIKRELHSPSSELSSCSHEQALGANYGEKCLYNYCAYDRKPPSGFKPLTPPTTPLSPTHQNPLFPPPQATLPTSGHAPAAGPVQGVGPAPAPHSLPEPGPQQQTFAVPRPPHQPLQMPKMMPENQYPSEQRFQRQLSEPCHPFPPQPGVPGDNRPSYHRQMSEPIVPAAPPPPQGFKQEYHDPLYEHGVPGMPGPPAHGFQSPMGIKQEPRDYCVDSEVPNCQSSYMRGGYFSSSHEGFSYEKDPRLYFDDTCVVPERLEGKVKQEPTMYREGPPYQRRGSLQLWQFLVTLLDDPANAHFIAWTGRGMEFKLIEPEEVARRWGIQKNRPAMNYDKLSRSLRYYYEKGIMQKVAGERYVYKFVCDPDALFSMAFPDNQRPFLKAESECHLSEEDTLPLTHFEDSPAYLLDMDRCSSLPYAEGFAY
Sequence of HSF1 (Q00613 whole entry): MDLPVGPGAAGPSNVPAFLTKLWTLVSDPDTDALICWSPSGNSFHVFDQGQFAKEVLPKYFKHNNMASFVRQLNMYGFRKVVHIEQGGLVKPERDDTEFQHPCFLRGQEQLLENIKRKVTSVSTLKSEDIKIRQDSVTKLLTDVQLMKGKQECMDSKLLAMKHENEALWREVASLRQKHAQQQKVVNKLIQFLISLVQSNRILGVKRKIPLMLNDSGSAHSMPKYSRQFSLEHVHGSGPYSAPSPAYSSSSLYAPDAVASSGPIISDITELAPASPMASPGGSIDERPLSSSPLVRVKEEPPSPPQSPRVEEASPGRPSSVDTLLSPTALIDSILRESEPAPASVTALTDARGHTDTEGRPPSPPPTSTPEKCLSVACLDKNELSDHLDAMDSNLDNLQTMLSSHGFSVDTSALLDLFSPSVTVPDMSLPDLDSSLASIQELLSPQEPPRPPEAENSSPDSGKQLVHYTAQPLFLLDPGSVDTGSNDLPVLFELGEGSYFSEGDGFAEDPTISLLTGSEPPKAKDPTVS
Sequence of CRX (O43186 whole entry): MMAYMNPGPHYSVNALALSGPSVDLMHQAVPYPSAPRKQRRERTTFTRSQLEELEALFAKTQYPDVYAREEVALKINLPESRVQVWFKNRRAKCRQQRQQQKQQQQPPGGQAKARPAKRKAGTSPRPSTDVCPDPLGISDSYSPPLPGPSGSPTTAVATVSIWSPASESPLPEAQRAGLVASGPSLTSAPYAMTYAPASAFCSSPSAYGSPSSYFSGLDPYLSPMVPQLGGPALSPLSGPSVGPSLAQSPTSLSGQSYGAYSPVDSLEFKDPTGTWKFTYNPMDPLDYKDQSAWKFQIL
Sequence of ETV6 (P41212 whole entry): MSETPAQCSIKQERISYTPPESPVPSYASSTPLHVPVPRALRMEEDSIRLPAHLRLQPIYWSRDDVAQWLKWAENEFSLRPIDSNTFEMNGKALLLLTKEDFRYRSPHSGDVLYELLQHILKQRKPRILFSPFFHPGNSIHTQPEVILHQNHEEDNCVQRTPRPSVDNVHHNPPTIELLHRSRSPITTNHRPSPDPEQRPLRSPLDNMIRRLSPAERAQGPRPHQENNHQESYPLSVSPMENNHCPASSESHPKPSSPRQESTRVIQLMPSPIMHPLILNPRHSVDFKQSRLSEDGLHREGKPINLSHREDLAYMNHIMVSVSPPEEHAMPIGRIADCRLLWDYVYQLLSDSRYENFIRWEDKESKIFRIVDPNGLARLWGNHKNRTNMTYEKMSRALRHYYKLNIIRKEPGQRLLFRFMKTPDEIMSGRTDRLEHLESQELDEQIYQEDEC

For TGCATT, the binding signal (FEV) was 1.38 fold enrichment (6-mer frequency, TF over GST control), the binding signal (ETV5) was 1.3 fold enrichment (6-mer frequency, TF over GST control) and the binding signal (HSF1) was 1.24 fold enrichment (6-mer frequency, TF over GST control). For the same sequence, the binding signal (SPIC) was 1.44 fold enrichment (6-mer frequency, TF over GST control), the binding signal (ELF4) was 1.36 fold enrichment (6-mer frequency, TF over GST control) and the binding signal (ELK4) was 1.38 fold enrichment (6-mer frequency, TF over GST control). For the same sequence, the binding signal (ETV2) was 1.39 fold enrichment (6-mer frequency, TF over GST control), the binding signal (ELF3) was 1.49 fold enrichment (6-mer frequency, TF over GST control) and the binding signal (CRX) was 1.32 fold enrichment (6-mer frequency, TF over GST control). The binding signal (ETV1) was 1.32 fold enrichment (6-mer frequency, TF over GST control), the binding signal (ERF) was 1.45 fold enrichment (6-mer frequency, TF over GST control) and the binding signal (ETV3L) was 1.39 fold enrichment (6-mer frequency, TF over GST control). The binding signal (ETS2) was 1.34 fold enrichment (6-mer frequency, TF over GST control), the binding signal (SPDEF) was 1.41 fold enrichment (6-mer frequency, TF over GST control) and the binding signal (ETV7) was 1.22 fold enrichment (6-mer frequency, TF over GST control). For the same sequence, the binding signal (ELF5) was 1.25 fold enrichment (6-mer frequency, TF over GST control), the binding signal (ETV3) was 1.34 fold enrichment (6-mer frequency, TF over GST control) and the binding signal (ETV6) was 1.35 fold enrichment (6-mer frequency, TF over GST control).
